Results published in the supplement of paper PMC10849652.
The full data set covers some 8,800 targets. This sample favours those with a hit. About 0.5% of all pairs of compound and target were hits.

Key:
Test in all cases: log2 fold change, soluble protein after heating vs DMSO (PISA); higher = thermal stabilisation; K562 lysate, 10 uM; active = over 0.2 and 3.5 SD of the protein, either way, in both replicates (recomputed)
[1] = compound: C#Cc1cccc(Nc2ncnc3cc(OCCOC)c(OCCOC)cc23)c1 [erlotinib]
Method in brief: (§1)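 To prepare the extract, K562 pellets were dounce-homogenised in PBS pH 7.4 with 1 mM MgCl2, giving crude material at 1 mg/mL protein. This was treated with 10 μM compound for 30 min, then heated in aliquots for 3 min over 48°C-58°C before pooling and addition of NP-40 to 0.5% at 4°C. Centrifugation at 21,000xg for 90 min left soluble protein in the supernatant, which TMTpro 16plex LC-MS/MS quantified with equalised channel sums. Results are log-two fold changes in thermal stability compared with solvent controls, from duplicates.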

[2] = compound: C/C(=N\NC(=O)C1=CC(=CC=C1)S(=O)(=O)N2CCOCC2)/C3=C(C=CC(=C3)Cl)O
Method in brief: as §1

[3] = compound: C1=CC(=CC=C1C2=NC3=C(N2)C=C(C=C3)C(=O)N)OC4=CC=C(C=C4)Cl
Method in brief: as §1

[4] = compound: C1=CC2=C(C=CC(=C2)/C=C\3/C(=O)NC(=NCC4=CC=CS4)S3)N=C1
Method in brief: as §1

[5] = compound: C1=CC2=NC=CN=C2C=C1/C=C/3\C(=O)NC(=O)S3
Method in brief: as §1

[6] = compound: C1=CC=C(C=C1)C2=NC(=C(N2)C3=CC=NC=C3)C4=CC(=C(C=C4)Cl)O
Method in brief: as §1

[7] = compound: C1=CC=C2C(=C1)C3=NNC4=CC=CC(=C43)C2=O
Method in brief: as §1

[8] = compound: C1CCN(C1)C(=O)NC2=CC=CC(=C2)NC3=NC=C(C(=N3)NCCC4=CN=CN4)Br
Method in brief: as §1

[9] = compound: C1CN(CCC1(CC2=CC=C(C=C2)Cl)N)C3=NC=NC4=C3C=CN4
Method in brief: as §1

[10] = compound: C1COCCN1CCN2C3=CC=CC=C3N=C2NC(=O)C4=CC(=CC=C4)[N+](=O)[O-] [IRAK-1-4 Inhibitor I]
Method in brief: as §1

[11] = compound: C=CC(=O)N1CCC[C@@H](n2nc(-c3ccc(Oc4ccccc4)cc3)c3c(N)ncnc32)C1 [ibrutinib]
Method in brief: as §1

[12] = compound: CC(=O)c1cnc2ccc(-c3cc(Cl)c(O)c(Cl)c3)nc2c1N[C@H]1CC[C@H](CN(C)C)CC1
Method in brief: as §1

[13] = compound: CC(C)(C)Cn1c(N)nc2ccc(-c3[nH]c(C(C)(C)C)nc3-c3ccc(F)cc3)nc21 [ralimetinib]
Method in brief: as §1

[14] = compound: CC(C)(O)CC(=O)NCCn1ccc2ncnc(Nc3ccc(Oc4cccc(C(F)(F)F)c4)c(Cl)c3)c21
Method in brief: as §1

[15] = compound: CC(C)C1=C2N=C(C=C(N2N=C1)NCC3=CC=CC=C3)NCCCCCCN
Method in brief: as §1

[16] = compound: CC1=C(C(CC(=O)N1)C2=CC=C(C=C2)C(F)(F)F)C(=O)NC3=C(C=C4C(=C3)C=NN4)F
Method in brief: as §1

[17] = compound: CC1=C(C2=C(C=C1)C(=O)C3=CC=CC=C3N2CCCN)C
Method in brief: as §1

[18] = compound: CC1=C(C=C(C=C1)NC(=O)C2=CC(=CC=C2)C(C)(C)C#N)NC3=CC4=C(C=C3)N=CN(C4=O)C
Method in brief: as §1

[19] = compound: CC1=C(C=C(C=C1)NC(=O)C2=CC(=CC=C2)N(C)C)NC(=O)C3=CC=C(C=C3)O
Method in brief: as §1

[20] = compound: CC1=CC=C(C=C1)SC2=C3C=C(SC3=CN=C2)C(=O)N
Method in brief: as §1

Measured: log2 fold change

PELO (UniProt Q9BRX2)
Chain of UniProt Q9BRX2 (Q9BRX2 whole entry, looked up): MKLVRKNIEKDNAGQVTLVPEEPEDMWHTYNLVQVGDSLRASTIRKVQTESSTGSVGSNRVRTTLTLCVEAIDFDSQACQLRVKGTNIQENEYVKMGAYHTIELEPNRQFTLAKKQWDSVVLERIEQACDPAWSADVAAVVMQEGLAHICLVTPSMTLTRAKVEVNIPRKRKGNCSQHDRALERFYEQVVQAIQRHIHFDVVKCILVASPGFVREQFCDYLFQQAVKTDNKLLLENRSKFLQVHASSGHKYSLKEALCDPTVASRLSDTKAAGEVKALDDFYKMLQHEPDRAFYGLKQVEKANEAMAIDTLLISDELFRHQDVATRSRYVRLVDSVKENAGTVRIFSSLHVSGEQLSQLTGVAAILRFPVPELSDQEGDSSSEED
inactive: [1] 0 | [2] -0.047 | [3] -0.058 | [4] -0.014 | [5] -0.002 | [6] 0 | [7] -0.038 | [8] -0.021 | [9] -0.049 | [10] 0 | [11] 0.034 | [12] -0.004 | [13] 0.04 | [14] -0.035 | [15] 0.005 | [16] -0.02 | [17] -0.012 | [18] -0.005 | [19] 0.001 | [20] 0.002

PEF1 (UniProt Q9UBV8)
Chain of UniProt Q9UBV8 (Q9UBV8 whole entry, looked up): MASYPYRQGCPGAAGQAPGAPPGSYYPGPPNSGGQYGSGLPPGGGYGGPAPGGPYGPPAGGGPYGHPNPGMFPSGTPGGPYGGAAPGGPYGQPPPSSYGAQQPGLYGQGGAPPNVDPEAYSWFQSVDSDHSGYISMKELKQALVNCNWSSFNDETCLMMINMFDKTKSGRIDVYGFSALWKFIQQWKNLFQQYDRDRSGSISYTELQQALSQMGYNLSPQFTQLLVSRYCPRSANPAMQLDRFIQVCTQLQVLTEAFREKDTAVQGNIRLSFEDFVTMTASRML
inactive: [1] -0.01 | [2] 0.012 | [3] -0.014 | [4] -0.001 | [5] -0.039 | [6] -0.012 | [7] -0.021 | [8] -0.016 | [9] 0.056 | [10] 0.025 | [11] 0.009 | [12] -0.021 | [13] -0.034 | [14] -0.036 | [15] -0.029 | [16] -0.025 | [17] -0.004 | [18] 0.021 | [19] 0.01 | [20] -0.01

PTMA (UniProt P06454)
Chain of UniProt P06454 (P06454 whole entry, looked up): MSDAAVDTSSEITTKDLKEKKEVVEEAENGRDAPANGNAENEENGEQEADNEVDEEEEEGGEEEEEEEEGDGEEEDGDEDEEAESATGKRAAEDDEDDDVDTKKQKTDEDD
inactive: [1] -0.002 | [2] 0.062 | [3] 0.067 | [4] -0.013 | [5] -0.002 | [6] 0.01 | [7] -0.017 | [8] -0.009 | [9] -0.017 | [10] -0.037 | [11] 0.015 | [12] 0.028 | [13] -0.121 | [14] 0.009 | [15] 0.004 | [16] -0.068 | [17] 0.006 | [18] 0.023 | [19] -0.015 | [20] 0.002

PCBP2 isoform 8 (UniProt Q15366)
Chain of UniProt Q15366 (Q15366 whole entry, looked up): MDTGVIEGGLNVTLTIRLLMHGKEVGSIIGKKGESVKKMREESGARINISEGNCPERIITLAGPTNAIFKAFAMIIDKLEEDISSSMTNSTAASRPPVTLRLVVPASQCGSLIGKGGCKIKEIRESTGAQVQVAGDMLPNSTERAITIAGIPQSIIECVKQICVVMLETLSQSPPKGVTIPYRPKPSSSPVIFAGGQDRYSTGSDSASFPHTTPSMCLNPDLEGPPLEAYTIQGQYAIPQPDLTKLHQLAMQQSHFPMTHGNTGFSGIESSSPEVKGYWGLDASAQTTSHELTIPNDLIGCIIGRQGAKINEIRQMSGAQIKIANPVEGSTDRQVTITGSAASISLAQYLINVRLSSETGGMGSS
inactive: [1] 0.118 | [2] -0.287 | [3] 0.024 | [4] 0.001 | [5] -0.039 | [6] 0.087 | [7] -0.041 | [8] -0.088 | [9] 0.01 | [10] 0.018 | [11] 0.15 | [12] 0.003 | [13] -0.003 | [14] -0.041 | [15] -0.005 | [16] -0.011 | [17] -0.007 | [18] 0.071 | [19] -0.05 | [20] -0.043

PRKCSH (UniProt K7ELL7)
inactive: [1] -0.01 | [2] -0.124 | [3] 0.004 | [4] -0.056 | [5] 0 | [6] -0.036 | [7] -0.061 | [8] -0.096 | [9] -0.038 | [10] -0.039 | [11] -0.05 | [12] 0.018 | [13] 0.049 | [14] -0.051 | [15] 0.049 | [16] 0.006 | [17] -0.017 | [18] -0.019 | [19] 0.005 | [20] -0.052

PUF60 isoform 2 (UniProt Q9UHX1)
Chain of UniProt Q9UHX1 (Q9UHX1 whole entry, looked up): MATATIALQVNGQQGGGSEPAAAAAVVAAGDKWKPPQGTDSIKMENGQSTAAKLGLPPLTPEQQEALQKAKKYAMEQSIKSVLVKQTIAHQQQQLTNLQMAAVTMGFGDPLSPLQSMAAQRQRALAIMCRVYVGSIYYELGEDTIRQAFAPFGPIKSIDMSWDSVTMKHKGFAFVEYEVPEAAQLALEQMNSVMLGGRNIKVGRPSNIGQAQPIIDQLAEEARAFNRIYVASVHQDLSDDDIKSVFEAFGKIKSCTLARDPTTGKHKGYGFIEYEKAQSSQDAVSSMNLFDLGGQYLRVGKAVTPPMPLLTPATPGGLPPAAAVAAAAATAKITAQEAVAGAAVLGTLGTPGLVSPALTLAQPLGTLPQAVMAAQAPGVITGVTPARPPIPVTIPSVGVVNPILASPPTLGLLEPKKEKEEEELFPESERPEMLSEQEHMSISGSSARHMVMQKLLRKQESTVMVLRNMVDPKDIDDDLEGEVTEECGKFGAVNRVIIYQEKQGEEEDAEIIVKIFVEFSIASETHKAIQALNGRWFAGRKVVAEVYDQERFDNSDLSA
inactive: [1] 0.102 | [2] -0.094 | [3] 0.083 | [4] -0.019 | [5] -0.064 | [6] -0.088 | [7] -0.005 | [8] -0.045 | [9] 0.033 | [10] -0.011 | [11] 0.153 | [12] -0.049 | [13] 0.045 | [14] 0.004 | [15] -0.174 | [16] -0.021 | [18] 0.032 | [19] -0.036 | [20] 0.013

PPP2R5B (UniProt Q15173)
Chain of UniProt Q15173 (Q15173 whole entry, looked up): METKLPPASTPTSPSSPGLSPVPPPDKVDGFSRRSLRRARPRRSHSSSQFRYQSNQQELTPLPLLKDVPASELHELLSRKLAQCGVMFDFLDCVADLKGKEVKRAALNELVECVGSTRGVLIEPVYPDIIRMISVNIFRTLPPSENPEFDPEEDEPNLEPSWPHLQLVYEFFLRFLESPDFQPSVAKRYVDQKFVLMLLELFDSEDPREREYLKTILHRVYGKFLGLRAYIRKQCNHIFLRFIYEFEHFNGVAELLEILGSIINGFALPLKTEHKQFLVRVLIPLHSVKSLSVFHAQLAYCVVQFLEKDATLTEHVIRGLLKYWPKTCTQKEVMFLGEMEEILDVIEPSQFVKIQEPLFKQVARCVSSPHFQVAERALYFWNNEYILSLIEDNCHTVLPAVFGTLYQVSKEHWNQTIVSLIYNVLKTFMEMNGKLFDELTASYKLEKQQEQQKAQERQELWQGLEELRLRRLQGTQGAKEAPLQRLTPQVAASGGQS
inactive: [1] -0.026 | [2] 0.038 | [3] 0.056 | [4] -0.106 | [5] 0.123 | [6] 0 | [7] 0.052 | [8] -0.051 | [9] -0.042 | [10] 0.016 | [11] 0.042 | [12] 0.033 | [13] 0 | [14] -0.046 | [15] -0.055 | [17] 0.009 | [18] 0.026 | [19] 0.08 | [20] -0.053

PMS1 (UniProt P54277)
inactive: [1] -0.024 | [2] 0.012 | [3] 0.041 | [4] -0.002 | [5] 0.106 | [6] 0.03 | [7] -0.094 | [8] -0.002 | [9] 0.016 | [10] -0.027 | [11] 0 | [13] -0.015 | [14] -0.021 | [15] 0.025 | [16] -0.052 | [17] 0.022 | [18] -0.02 | [19] 0.009

PTGS1 isoform 6 (UniProt P23219)
Chain of UniProt P23219 (P23219 whole entry, looked up): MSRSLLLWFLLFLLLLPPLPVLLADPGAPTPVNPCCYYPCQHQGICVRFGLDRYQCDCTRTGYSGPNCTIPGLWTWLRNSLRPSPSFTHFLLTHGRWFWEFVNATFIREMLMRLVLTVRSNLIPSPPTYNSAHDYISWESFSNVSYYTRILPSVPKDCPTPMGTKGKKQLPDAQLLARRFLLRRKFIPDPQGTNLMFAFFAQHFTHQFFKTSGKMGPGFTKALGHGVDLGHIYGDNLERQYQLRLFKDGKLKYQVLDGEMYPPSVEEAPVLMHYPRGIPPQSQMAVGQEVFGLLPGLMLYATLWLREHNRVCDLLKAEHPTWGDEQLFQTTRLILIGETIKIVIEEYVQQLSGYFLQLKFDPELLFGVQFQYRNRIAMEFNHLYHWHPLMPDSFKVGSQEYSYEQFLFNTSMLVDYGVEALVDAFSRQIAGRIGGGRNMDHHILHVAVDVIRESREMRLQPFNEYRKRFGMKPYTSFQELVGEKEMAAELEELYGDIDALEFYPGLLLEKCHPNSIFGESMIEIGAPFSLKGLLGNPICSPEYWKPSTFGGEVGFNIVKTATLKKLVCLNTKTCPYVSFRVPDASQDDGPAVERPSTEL
inactive: [1] -0.044 | [2] 0.118 | [3] 0.033 | [4] -0.105 | [5] -0.005 | [6] 0.086 | [7] -0.03 | [8] 0.008 | [9] -0.025 | [10] 0.061 | [11] 0.109 | [12] 0.022 | [13] -0.001 | [14] -0.075 | [15] -0.043 | [16] 0.023 | [17] -0.039 | [18] 0.023 | [19] -0.011 | [20] -0.026

PPP2R3C (UniProt Q969Q6)
inactive: [1] -0.061 | [2] -0.009 | [3] -0.126 | [4] -0.025 | [5] -0.019 | [6] 0.033 | [7] -0.032 | [8] -0.023 | [9] -0.035 | [10] -0.018 | [11] 0.108 | [12] 0.089 | [13] 0.109 | [14] 0.036 | [15] -0.088 | [16] 0.021 | [17] -0.02 | [19] 0.048 | [20] 0.196

POLR2G (UniProt P62487)
inactive: [1] 0.02 | [2] 0.012 | [3] 0.044 | [4] -0.005 | [5] 0.029 | [6] 0.022 | [7] 0.036 | [8] -0.002 | [9] 0.02 | [10] 0.03 | [11] -0.01 | [12] -0.001 | [13] 0.027 | [14] -0.017 | [15] -0.028 | [16] -0.015 | [17] 0.02 | [18] 0.029 | [19] -0.008 | [20] -0.01

PI4K2A (UniProt Q9BTU6)
Chain of UniProt Q9BTU6 (Q9BTU6 whole entry, looked up): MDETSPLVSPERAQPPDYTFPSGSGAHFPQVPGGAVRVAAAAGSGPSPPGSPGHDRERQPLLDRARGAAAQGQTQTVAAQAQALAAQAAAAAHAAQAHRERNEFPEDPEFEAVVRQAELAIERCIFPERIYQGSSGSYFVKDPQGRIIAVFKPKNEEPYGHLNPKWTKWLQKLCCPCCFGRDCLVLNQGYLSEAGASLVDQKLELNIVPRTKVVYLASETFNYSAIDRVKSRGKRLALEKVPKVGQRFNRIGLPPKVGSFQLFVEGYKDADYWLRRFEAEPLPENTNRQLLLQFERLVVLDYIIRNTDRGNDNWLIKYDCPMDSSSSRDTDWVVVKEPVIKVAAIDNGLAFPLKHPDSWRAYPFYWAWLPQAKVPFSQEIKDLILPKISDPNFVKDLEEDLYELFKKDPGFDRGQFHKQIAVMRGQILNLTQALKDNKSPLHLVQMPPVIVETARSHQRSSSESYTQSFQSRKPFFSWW
inactive: [1] -0.013 | [2] -0.005 | [3] -0.041 | [4] 0.021 | [5] -0.003 | [6] 0.02 | [7] 0.063 | [8] 0.002 | [9] 0.058 | [10] 0.003 | [11] -0.017 | [12] 0.044 | [13] 0.002 | [14] -0.037 | [15] -0.006 | [16] -0.028 | [17] 0.028 | [18] -0.06 | [19] 0 | [20] -0.009

PFKFB4 (UniProt Q16877)
Chain of UniProt Q16877 (Q16877 whole entry, looked up): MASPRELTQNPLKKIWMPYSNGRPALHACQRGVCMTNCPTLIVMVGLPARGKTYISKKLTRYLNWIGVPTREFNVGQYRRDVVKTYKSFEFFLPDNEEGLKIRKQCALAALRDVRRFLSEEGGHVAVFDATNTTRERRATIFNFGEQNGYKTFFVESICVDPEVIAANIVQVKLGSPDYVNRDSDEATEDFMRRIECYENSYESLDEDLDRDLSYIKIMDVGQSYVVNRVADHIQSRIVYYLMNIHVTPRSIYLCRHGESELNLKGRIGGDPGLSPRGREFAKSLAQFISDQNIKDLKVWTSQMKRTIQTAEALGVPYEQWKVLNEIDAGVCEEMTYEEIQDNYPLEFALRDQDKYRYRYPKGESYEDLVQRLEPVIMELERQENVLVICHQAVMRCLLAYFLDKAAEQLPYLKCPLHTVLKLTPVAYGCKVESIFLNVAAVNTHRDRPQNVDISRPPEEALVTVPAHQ
inactive: [1] 0.02 | [2] 0.044 | [3] 0.041 | [4] -0.024 | [5] -0.031 | [6] 0.096 | [7] -0.083 | [8] -0.003 | [9] 0.067 | [10] -0.023 | [11] 0.022 | [12] -0.005 | [13] 0.1 | [14] -0.032 | [15] -0.004 | [17] -0.008 | [18] -0.003 | [19] 0.093 | [20] 0.011

PCBP2 (UniProt H3BRU6)
inactive: [1] 0.094 | [2] -0.272 | [3] 0.166 | [4] 0.061 | [5] -0.057 | [6] -0.034 | [7] -0.15 | [8] -0.196 | [9] -0.096 | [10] 0.009 | [11] 0.046 | [12] 0.016 | [13] 0.031 | [14] -0.018 | [15] -0.036 | [16] -0.055 | [17] 0.001 | [18] 0.141 | [19] 0.039 | [20] -0.031

PFKP (UniProt Q01813)
Chain of UniProt Q01813 (Q01813 whole entry, looked up): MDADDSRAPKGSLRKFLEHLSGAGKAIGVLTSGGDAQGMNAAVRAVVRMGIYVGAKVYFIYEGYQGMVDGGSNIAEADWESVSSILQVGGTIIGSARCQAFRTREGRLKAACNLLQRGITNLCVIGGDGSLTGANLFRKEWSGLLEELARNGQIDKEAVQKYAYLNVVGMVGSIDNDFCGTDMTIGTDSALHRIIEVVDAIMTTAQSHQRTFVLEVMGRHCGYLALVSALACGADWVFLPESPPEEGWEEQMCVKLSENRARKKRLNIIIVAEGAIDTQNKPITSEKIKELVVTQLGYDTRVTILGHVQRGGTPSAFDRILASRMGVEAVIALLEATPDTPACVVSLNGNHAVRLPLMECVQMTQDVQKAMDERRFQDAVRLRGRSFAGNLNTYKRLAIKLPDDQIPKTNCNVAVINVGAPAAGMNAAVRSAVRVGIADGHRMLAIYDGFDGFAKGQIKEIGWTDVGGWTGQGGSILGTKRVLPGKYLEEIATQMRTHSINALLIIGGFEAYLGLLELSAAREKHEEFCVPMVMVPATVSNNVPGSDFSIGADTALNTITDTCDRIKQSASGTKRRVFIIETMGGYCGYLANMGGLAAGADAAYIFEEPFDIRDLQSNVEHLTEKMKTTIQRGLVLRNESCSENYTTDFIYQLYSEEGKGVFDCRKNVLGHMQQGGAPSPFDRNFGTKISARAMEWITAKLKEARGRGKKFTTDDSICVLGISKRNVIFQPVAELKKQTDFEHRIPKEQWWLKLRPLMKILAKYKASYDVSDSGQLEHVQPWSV
inactive: [1] -0.01 | [2] -0.006 | [3] 0.019 | [4] -0.001 | [5] -0.01 | [6] 0 | [7] 0.032 | [8] 0.033 | [9] 0.031 | [10] -0.003 | [11] -0.001 | [12] 0.009 | [13] 0.004 | [14] -0.029 | [15] 0.001 | [16] -0.015 | [17] 0.007 | [18] 0.003 | [19] 0.002 | [20] 0.062

PSMB9 (UniProt P28065)
Chain of UniProt P28065 (P28065 whole entry, looked up): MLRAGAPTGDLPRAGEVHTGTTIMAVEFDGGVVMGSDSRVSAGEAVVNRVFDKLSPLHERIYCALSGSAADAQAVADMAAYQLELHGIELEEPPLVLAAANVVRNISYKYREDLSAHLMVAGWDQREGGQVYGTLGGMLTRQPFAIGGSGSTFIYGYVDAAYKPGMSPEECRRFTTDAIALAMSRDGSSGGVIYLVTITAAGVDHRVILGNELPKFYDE
inactive: [1] 0.02 | [2] -0.112 | [3] 0.008 | [4] -0.062 | [5] -0.08 | [6] -0.061 | [7] 0.033 | [8] -0.084 | [9] 0.084 | [10] -0.048 | [11] -0.073 | [12] -0.196 | [13] 0.052 | [14] -0.01 | [15] 0.011 | [16] 0.003 | [17] -0.047 | [18] 0.096 | [19] -0.027 | [20] -0.178
